# Test results: PubChem BioAssay (NCI)
# About 79,000 compounds went through this panel and 15% of them were active in at least one assay; those are over-represented in the sample as a whole. Activity calls are given as the source filed them. Cut-off read from the data, not from the text of the source: active = growth inhibition above about 70%; inactive = the rest. Where a SMILES comes first, the peptide text is derived from it. [ ]: non-standard residue; d: D form. The star is where a group is joined. ξ: configuration not given here. Tos = Cc1ccc(S(=O)(=O)*)cc1; ξY = NC(Cc1ccc(O)cc1)C(=O)O
# Experiment: NCI Yeast Anticancer Drug Screen. Data for the mlh1 rad18 strain (AID 175)
# Conditions: S. cerevisiae mlh1 rad18 strain growth inhibition; at 50.0 µM; hits give high values
# In short: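 In this whole-cell yeast screen, a strain with altered DNA damage repair is challenged with compound, and its growth is measured against matched vehicle-treated controls.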
row,SMILES,growth inhibition
1,CC(C)(C)C1CC[C@H]2c3c([nH]c4ccc(Br)cc34)[C@H]3C(=O)N(c4ccccc4)C(=O)[C@H]3[C@H]2C1 (stereo not given in full),12.6% (inactive)
2,O=C(/C=C/c1ccccc1)OCCCl,-7.35% (inactive)
3,Cn1cccc1/C=N/N=C(/N)NO,-0.4% (inactive)
4,COc1ccc2ccccc2c1I,9.45% (inactive)
5,O=C1C(CO)=C[C@@H](O)[C@H]2O[C@@H]12,17.4% (inactive)
6,CCOC(CNCCC(=O)OC)OCC,-29.1% (inactive)
7,CCCCNc1nc2ccccc2c2c1ncn2CC(C)C,30.3% (inactive)
8,CC1CCOC(C)(Cc2ccccc2)O1 (stereo not given),-10.9% (inactive)
9,CC(=O)c1c(O)ccc2c(C)cc(=O)oc12,15.8% (inactive)
10,O=C1NC2(CCN(CCCC3(c4ccc(F)cc4)OCCO3)CC2)Oc2ccccc21,-55.7% (inactive)
11,CCOP(=O)(OCC)OC1CC(n2cnc3c(N(CC)CC)ncnc32)OC1CO[Si](C)(C)C(C)(C)C (stereo not given),-16.1% (inactive)
12,CC(=O)/C=C1/NC(C(=O)c2ccccc2)=CNC1c1ccccc1 (stereo not given),18.8% (inactive)
13,CCOC(=O)c1c(NCc2ccccc2)n(-c2ccccc2)c(=S)n(-c2ccccc2)c1=O,53% (inactive)
14,CCOC(=O)C1(C)CCCc2sc(N)c(C#N)c21 (stereo not given),5.45% (inactive)
15,Nc1c(O)cccc1C(=O)O,-28.7% (inactive)
16,Cc1cc(C)c(C2CC(O)C(CO)O2)cc1C (stereo not given),21.4% (inactive)
17,Nc1ccc(S(=O)(=O)NCCS(=O)(=O)O)cc1,-3.75% (inactive)
18,Cc1nn(C(=O)c2ccncc2)c2c1C(c1ccccc1)SC(N)=N2 (stereo not given),2.35% (inactive)
19,CCC(C(C)O)[N+](=O)[O-] (stereo not given),7.75% (inactive)
20,CCN(CC)CCNc1c2ccc(Cl)cc2nc2c1c(C)nn2C,6.95% (inactive)

row,SMILES,growth inhibition
1,ClC(Cl)(Cl)SSC(=Nc1ccccc1)SSC(Cl)(Cl)Cl,69.5% (inactive)
2,CC1CN=C(c2c(O)ccc3ccccc23)S1 (stereo not given),61.3% (inactive)
3,CCc1c(C)c(C#N)c(=S)n(C2OC(COC(C)=O)C(OC(C)=O)C(OC(C)=O)C2OC(C)=O)c1-c1ccccc1 (stereo not given),13.6% (inactive)
4,O=C1NC(CO)C(=O)NC1CO (stereo not given),-4.8% (inactive)
5,CCCCC(CCCC)(C(=O)NC)c1ccccc1,-23.5% (inactive)
6,CN(C)CCC(CCN(C)C)=NOC(=O)c1ccccc1,15.6% (inactive)
7,COC(=O)C(Cc1ccc(O)cc1)NC(=O)CNS(=O)(=O)c1ccc(C)cc1 (stereo not drawn) (Tos-Gly-[ξY]-OMe),8.4% (inactive)
8,C/C(=N/O)c1ccc(O)cc1O,13.8% (inactive)
9,Cc1cc(Cl)ccc1NC(N)=O,-1.85% (inactive)
10,O=C(OCC1OC(Br)CC(OC(=O)c2ccc([N+](=O)[O-])cc2)C1OC(=O)c1ccc([N+](=O)[O-])cc1)c1ccc([N+](=O)[O-])cc1 (stereo not given),35.5% (inactive)
11,CCCCCCCCOC(=O)C(C)OC(C)=O (stereo not given),12.1% (inactive)
12,CN(C)Cn1c2ccccc2c2ccccc21,-12.4% (inactive)
13,NCCCn1c2ccccc2c2cnccc21,-20.2% (inactive)
14,[N-]=[N+]=Nc1ccccc1Oc1ccccc1,10.5% (inactive)
15,COc1ccccc1NC(=O)C(CC(C(=O)Nc1ccccc1OC)/C(C)=N/Nc1ccc([N+](=O)[O-])cc1[N+](=O)[O-])/C(C)=N/Nc1ccc([N+](=O)[O-])cc1[N+](=O)[O-] (stereo not given),32.4% (inactive)
16,CC(=O)C1C(=O)C(=O)N(c2ccc(S(N)(=O)=O)cc2)C1=O (stereo not given),8.05% (inactive)
17,CC(C)OCC(O)CNCCN (stereo not given),-0.75% (inactive)
18,CCOC(=O)C/C(C)=N\NS(=O)(=O)c1ccc([N+](=O)[O-])cc1,2.45% (inactive)
19,Cc1cc(-n2cnc3c(Cl)ncnc32)ccc1N,-9.1% (inactive)
20,CCOC(=O)CNc1nc(Cl)nc(NCC(=O)OCC)n1,1.4% (inactive)
